# The whole screen tested about 16,000 compounds, of which about 2,600 (16%) were called active. About 20% were inconclusive and are not listed. The call rests on the fitted dose curve; in most records, active means well fitted curve in the direction sought with a large enough effect; inconclusive means small, poorly fitted or top-dose-only effect, or effect the other way; inactive means no such curve, though single readings can be large or run the other way. These entries were drawn from the full list.
# Target: Cytochrome P450 2D6 (Homo sapiens) (UniProt P10635)
# Assay: Cytochrome panel assay with activity outcomes
# Conditions: recombinant CYP, pro-luciferin dealkylation, luminescence, p450-cyp2d6; series mostly up to 57.1 µM; activity, negative = inhibition: at the top concentration
# On the % scale 0 is the no-effect control and ±100 the full control effect.
# Cytochrome P450 2D6 (Homo sapiens), sequence (P10635 whole entry, looked up): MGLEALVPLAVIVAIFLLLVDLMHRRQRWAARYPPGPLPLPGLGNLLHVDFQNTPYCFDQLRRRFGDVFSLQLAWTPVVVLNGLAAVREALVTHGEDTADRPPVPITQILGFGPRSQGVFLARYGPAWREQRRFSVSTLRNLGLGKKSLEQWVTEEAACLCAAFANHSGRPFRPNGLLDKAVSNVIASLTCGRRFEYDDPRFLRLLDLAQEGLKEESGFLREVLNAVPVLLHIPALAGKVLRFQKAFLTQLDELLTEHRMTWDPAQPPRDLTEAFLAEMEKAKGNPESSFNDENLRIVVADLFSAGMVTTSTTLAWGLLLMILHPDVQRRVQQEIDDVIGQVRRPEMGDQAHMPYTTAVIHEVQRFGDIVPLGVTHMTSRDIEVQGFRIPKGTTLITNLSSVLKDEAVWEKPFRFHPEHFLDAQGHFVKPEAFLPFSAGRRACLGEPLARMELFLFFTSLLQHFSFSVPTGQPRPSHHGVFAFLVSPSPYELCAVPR
Structure (SMILES),"activity, negative = inhibition",AC50
NC(N)=N[C@@H]1C(O)[C@H](N=C(N)N)[C@@H](O)C(O)[C@H]1O (stereo partly specified),4.19% [at 11.4 µM] (inactive),
CN(CCC(=O)O)S(=O)(=O)c1ccccc1,4.74% [at 11.4 µM] (inactive),
C[C@@H]1OC2C3=C(C(=O)[C@H]4O[C@@H]4[C@H]3O)[C@@H]1[C@H]1[C@H](C)OC=C3[C@H](O)[C@H]4O[C@H]4/C(=N\OCc4ccccc4)[C@@]321,3.22% [at 11.4 µM] (inactive),
CCNc1ncc2ncc(=O)n(Cc3ccc(F)cc3)c2n1,-8.79% (inactive),
O=C(N/N=C/c1c(Nc2cccc(C(F)(F)F)c2)nc2ccccn2c1=O)c1ccccc1,-3.29% (inactive),
COc1cccc(-c2cc3nc(-c4ccccc4)cc(N4CCC5(CC4)OCCO5)n3n2)c1,6.39% (inactive),
Cc1ccccc1C(=O)c1c[nH]c(C(=O)NCC2CCCO2)c1 (stereo unspecified),28.3% (inactive),
CCCC(=O)Nc1nnc(SCC(=O)NCc2cccs2)s1,-15.3% (inactive),
CN1C(=O)/C(=C\c2ccccc2)Sc2ccc(C(=O)N3CCN(c4ccccn4)CC3)cc21,-1.49% (inactive),
COc1ccc2c(OC)c3ccoc3nc2c1OC,-20.6% [at 25.6 µM] (inactive),
CCOc1cc(NC(=S)Nc2ccccc2)c(OCC)cc1NC(=O)c1ccc(OC)cc1,19.1% (inactive),
CN(CCc1ccc(Cl)c(Cl)c1)C[C@@H](O)COc1ccc(NS(C)(=O)=O)cc1,,25.1 µM (active)
O=C(CCNC(=O)Cn1cnc2ccccc2c1=O)NCC1COc2ccccc2O1 (stereo unspecified),16.6% (inactive),
Cc1cccc(-n2cccc2)c1C#N,4.73% (inactive),
COc1cnc(-c2ccccn2)nc1Sc1c(Cl)cccc1Cl,-25% (inactive),
C/C=C\C1=C(CO)C(=O)C2O[C@]2(CC=C(C)C)C1=O (stereo partly specified),0.497% [at 11.4 µM] (inactive),
CN(C)c1ccc(O)c2c1C[C@H]1C[C@H]3[C@@H](N(C)C)C(=O)C(C(N)=O)=C(O)[C@]3(O)C(=O)C1=C2O,0.499% [at 25.6 µM] (inactive),
CC(=O)NCCc1ccc(O)c(O)c1,-0.325% (inactive),
CC(C)CN1CCCC2(CCN(C(=O)c3cnccn3)CC2)C1,-14.4% (inactive),
Cc1nn(-c2ccccc2)c2c1C(c1ccc(O)c(O)c1)N1C(=N2)C(Nc2ccccc2)=Nc2ccccc21 (stereo unspecified),-1.07% (inactive),
CN(CC(=O)N1CCN(c2ccccc2)CC1)S(=O)(=O)c1cnc[nH]1,,14.1 µM (active)

Structure (SMILES),"activity, negative = inhibition",AC50
CN(C(=O)Cn1nnc(-c2cccc(C(F)(F)F)c2)n1)C1CCCCC1,27.7% (inactive),
NC(=S)Nc1cc2ccccc2c2ccccc12,,28.2 µM (active)
Cn1c(C(=O)O)c(CC(=O)NCc2cccnc2)c2ccccc21,20.8% (inactive),
Cc1cc(O)c(/C=N/Nc2cccc(Cl)c2)c(=O)o1,,0.158 µM (active)
COc1ccc(CNc2ccnc(-c3cccnc3)n2)c(OC)c1,,10 µM (active)
COc1ccc(CNc2ncnc3ccc(-c4cccnc4)cc23)c(OC)c1,,10 µM (active)
O=C(CCN1C(=O)c2cccc3cccc(c23)C1=O)N1CCN(Cc2ccc3c(c2)OCO3)CC1,,14.1 µM (active)
Cc1cc(C)nc(SCc2nnc(SCC(N)=O)n2Cc2ccco2)n1,-5.05% (inactive),
CN1CCN(c2ncc3nc(-c4cn(C)c5ccccc45)c(=O)n(-c4ccccc4)c3n2)CC1,-15.3% (inactive),
O=C(COc1ccccc1C(=O)N/N=C\c1ccc(O)c(O)c1)N/N=C/c1ccc(O)c(O)c1,-6.7% (inactive),
CCOC(=O)c1c(C)oc2c1c(C=NC1CCS(=O)(=O)C1)c(O)c1ccccc12 (stereo unspecified),16% (inactive),
COc1cc(N)c(Cl)cc1C(=O)NC1CCN(Cc2ccccc2)CC1,,0.0126 µM (active)
O=C(Nc1cccc(F)c1)N1CCCC2(CCN(C(=O)c3cnccn3)CC2)C1,0.953% (inactive),
CCOc1cc(/C=N/NC(=O)COc2cccc(C)c2)ccc1OC(=O)c1cccs1,-17.2% (inactive),
O=C(O)c1ccc(S(=O)(=O)N=Nc2c(O)[nH]c3ccccc23)cc1,17% [at 11.4 µM] (inactive),
COc1ccc(/C=C2\CCCC3C2=NN(C(=O)c2ccco2)C3c2ccc(OC)c(OC)c2)cc1OC (stereo unspecified),-5.57% (inactive),
CCOC(=O)CCN1C(=O)[C@H]2[C@@H]3[C@H](O)[C@H](O)CC(=O)[C@H]3CC[C@H]2C1=O,-6.39% [at 11.4 µM] (inactive),
O=[N+]([O-])c1ccc(Cl)c(-c2ccc(/C=N/c3c(-c4ccco4)nc4ccccn34)o2)c1,1.14% (inactive),
O=C(c1ccccc1)N1CCSC1=S,2.21% (inactive),
c1ccc(CNc2nc(-c3ccc4c(c3)OCO4)nc3ccccc23)cc1,,12.6 µM (active)
Cc1cc(C)cc(N(C(=O)Cc2cccs2)C(C(=O)NC2CCCCC2)c2ccccn2)c1 (stereo unspecified),-21.3% (inactive),

Structure (SMILES),"activity, negative = inhibition",AC50
Cc1ccc(-c2c(C#N)c(N)n(-c3ccccc3)c(=O)c2C#N)cc1,0.672% (inactive),
CC(=O)N1CCC2(CC1)CN(C(=O)Nc1cccc(C#N)c1)C2,-3.86% (inactive),
COC(=O)[C@@H]1CC[C@H](C)[C@@H](c2ccc(C)cc2)N1C(=O)c1ccc(/C=N\O[C@@H](C)c2cn([C@H]3COC[C@H]3O)nn2)cc1,-10% [at 11.4 µM] (inactive),
CN(C)c1ncc2nc(-c3cc(F)cc(F)c3)c(=O)n(C[C@H]3CCCO3)c2n1,-0.128% (inactive),
O=C(N/N=C/c1c[nH]c2ccc(Br)cc12)c1ccn(Cc2ccc(Cl)cc2)n1,,12.6 µM (active)
CN1CCN2c3ncccc3Cc3ccccc3C2C1 (stereo unspecified),,0.501 µM (active)
COc1ccc(O[C@H]2C=C[C@@H](c3ccccc3)O[C@@H]2CO/N=C(\C)CCN2CCc3nc(-c4ccccc4)c(-c4ccccc4)cc3C2)cc1,-14.1% [at 11.4 µM] (inactive),
O=c1c(-c2ccc(Cl)cc2)nc2cnc(N3CCOCC3)nc2n1C1CC1,-4.21% (inactive),
Cc1ccc(CS(=O)(=O)CCC(=O)NCc2ccccn2)cc1,2.91% (inactive),
COc1ccc(NC(=O)N2CCC3(CC2)CCN(C(=O)c2cnccn2)CC3)cc1,-1.61% (inactive),
COc1ccc(-c2csc(-n3ncc(-c4cccs4)c3N)n2)cc1,11.5% (inactive),
NCCNC(=O)c1ncsc1-c1cccc(F)c1,-0.237% (inactive),
COc1cc(NC(=S)Nc2ccc(S(=O)(=O)N3CCOCC3)cc2)cc(OC)c1OC,-17.6% (inactive),
Cc1ccc(-n2c(SCC(=O)NCc3ccco3)nc3sc4c(c3c2=O)CC(C)(C)SC4)cc1,,2.82 µM (active)
Cc1cc(CNC(=O)[C@H]2C[C@@H]2[C@H](NP(=O)(c2ccccc2)c2ccccc2)c2ccccc2)nn1C,0.567% (inactive),
Cc1ccc(C)c(S(=O)(=O)NC(C)C(=O)Nc2ccc(-c3nc4ccccc4s3)cc2)c1 (stereo unspecified),12.2% (inactive),
O=S(=O)(O)[C@@H](CO)c1ccccc1 (tested in a mixture with another compound),14% [at 11.4 µM] (inactive),
c1ccc2sc(SCN(C3CCCCC3)C3CCCCC3)nc2c1,,1.58 µM (active)
CCCS(=O)(=O)N1CCCC(C(=O)N2CCN(C(=O)OCC)CC2)C1 (stereo unspecified),-12.2% (inactive),

# From PubChem BioAssay AID1851 (National Center for Advancing Translational Sciences (NCATS), 2009)
